Hits are enriched below; roughly 4.2% of the tested compounds scored in any of these assays.
Sfp inh – inhibitors of Bacillus subtilis Sfp phosphopantetheinyl transferase. Q9F4F7. Biochemical Sfp PPTase activity, qHTS. Potency, µM, without a hit: largest response in the series, negative = inhibition, most hits filed as inhibitors. hit rate 3.5% among 310,000. AID 1490;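 also: the enzyme is Sfp with the accession as filed and its product quenches rhodamine fluorescence; 0% = enzyme reaction without inhibitor and -100% = no enzyme wells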
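Compounds were incubated with enzyme (final 15 nM) for 15 min at room temperature before substrate addition started the reaction. Fluorescence at 525 nm excitation, 598 nm emission was recorded immediately and after 30 minutes.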
ALOX12 inh – ALOX12 (human) lipoxygenase inhibition | P18054 | purified 12hLO, xylenol orange hydroperoxide absorbance | Potency, µM (highest dose often 108 µM), without a hit: at the highest dose activity change, negative = inhibition, actives largely listed as inhibitors | hit rate 1.1% among 580,000
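Purified human 12hLO at 150 nM in 25 mM Hepes, 0.01% Triton X-100, pH 7.0, preincubated 15 min at room temperature with compound. Reaction started with 40 uM arachidonic acid, 30 min at room temperature. Hydroperoxide measured by Fe-xylenol orange, 573/405 nm absorbance ratio.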
PLK1 PBD block – inhibitors of human PLK1 polo-box domain binding; P53350; Plk1 PBD binding of FITC phosphopeptide, fluorescence polarization; Potency, µM, for the others: max response, negative = inhibition, hits mostly inhibitors; hit rate 2.8% among 360,000; AID 720504; also: series mostly up to about 57 µM; nearly all actives have a fitted effect of over 65% in size
Target sequence (P53350 whole entry, looked up, the tested form may be a part): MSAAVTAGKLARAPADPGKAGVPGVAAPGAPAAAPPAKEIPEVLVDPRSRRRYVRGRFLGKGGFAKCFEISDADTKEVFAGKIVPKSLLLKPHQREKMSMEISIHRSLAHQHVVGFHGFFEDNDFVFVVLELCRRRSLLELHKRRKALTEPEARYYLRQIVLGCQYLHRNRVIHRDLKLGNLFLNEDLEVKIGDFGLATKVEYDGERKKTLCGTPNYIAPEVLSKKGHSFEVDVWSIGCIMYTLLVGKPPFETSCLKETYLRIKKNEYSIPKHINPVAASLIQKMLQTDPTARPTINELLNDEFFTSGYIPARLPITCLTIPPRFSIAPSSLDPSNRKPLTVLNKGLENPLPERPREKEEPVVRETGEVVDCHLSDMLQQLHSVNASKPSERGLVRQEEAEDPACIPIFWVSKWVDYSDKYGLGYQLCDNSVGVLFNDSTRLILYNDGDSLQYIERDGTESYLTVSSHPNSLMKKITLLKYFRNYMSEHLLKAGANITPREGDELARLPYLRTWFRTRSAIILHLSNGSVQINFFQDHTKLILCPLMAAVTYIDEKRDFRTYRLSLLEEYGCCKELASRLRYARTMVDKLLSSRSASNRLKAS
VDR inhibitor – inhibitors of human vitamin D receptor | Potency, µM, inactives show max response, negative = inhibition, hits mostly inhibitors | VDR-SRC2-3 peptide fluorescence polarization, 2 h | hit rate 0.93% among 400,000 | P11473 | AID 504847
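Signal is fluorescence polarization, reporting how far test compounds block the interaction of VDR with the SRC2-3 coregulator peptide after a 2 h room-temperature incubation.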
* hit, by the source's call; i = inactive; ? = inconclusive; / = no result given; ! = a repeat was not active; [ ] = another dose, or the depositor's remark. Calls follow the shape of the dose curve; as a rule, active = well fitted curve in the direction sought with a large enough effect; inconclusive = small, poorly fitted or top-dose-only effect, or another doubt; inactive = no such curve, though single readings can be large; an effect the other way counts as inactive or inconclusive. Unless noted, % is scaled to controls: 0 for no effect and ±100 for the full control effect; potency is read from the fitted curve at half-maximal effect.

SMILES	Sfp inh	ALOX12 inh	PLK1 PBD block	VDR inhibitor
CN(C)S(=O)(=O)c1ccc(Cl)c(NC(=O)COC(=O)c2ccc(O)cc2)c1	0.0%	-2.4%	55.9%	-11.9%
COc1ccc(C(=O)NCc2oc(-c3ccccc3)cc2C(=O)O)cc1	25.1µM*	0.0%	-11.1%	-19.1%
NS(=O)(=O)c1ccc(NC(=O)CN2CCN(S(=O)(=O)c3ccc(F)cc3)CC2)cc1	13.1%	-0.2%	4.74µM*	?
COc1ccc(C2CC(=O)C(CS(=O)(=O)c3ccccc3)C(=O)C2)cc1 (stereo not given)	-11.7%	-20.4%	?	?
COc1cc(/C=C2/C(=O)N(c3ccccc3)N=C2C)ccc1OS(=O)(=O)c1ccccc1	-22.4%	/	/	/
COc1ccc(C(NC(=O)/C=C\c2ccco2)c2ccc(OC)c(OC)c2)cc1 (stereo not given)	20µM*	31.6µM*	?	-14.4%
N=C1/C(=C/c2ccc(-c3cccc(C(=O)O)c3)o2)C(=O)N=C2SC(CC(=O)N3CCOCC3)=NN12	18.6%	-20.5%	29.9µM*	19.5%
Cc1nc(NCc2ccc3c(c2)OCO3)c2nnn(Cc3ccccc3)c2n1	-14.9%	-2.8%	1.2%	-7.3%
O=C(CSc1n[nH]c(-c2ccco2)n1)Nc1ccc(Br)cc1	21.1%	i	26.7µM*	-15.4%
Cc1nc(C(C)N(C)Cc2c(C(=O)N3CCCCC3)nc3c(C)cccn23)c(C)s1 (stereo not given)	3.2%	2.0%	-16.4%	-8.4%
O=C(N[C@@H]1CN(Cc2ccc3cc[nH]c3c2)C[C@H]1CO)c1ccccc1	/	28.2µM*	/	/
COc1ccc(-c2cc(C(=O)N3CCCC3)c3ccccc3n2)c(OC)c1	/	17.8µM*	/	/
S=C1SCN(Cc2cccnc2)CN1Cc1cccnc1	14.1µM*	-6.6%	-0.4%	-10.2%
COc1ccccc1CNC(=O)CC(c1ccc(F)cc1)N1Cc2ccccc2C1=O (stereo not given)	/	-18.0%	/	8.2%
O=C(CNC(=S)N(CCCN1CCOCC1)Cc1cccs1)NCCN1CCOCC1	5.4%	-9.2%	-10.0%	2.1%
O=C(NCc1ccc(C(F)(F)F)cc1)[C@@H]1Cc2nc[nH]c2CN1Cc1ccc([N+](=O)[O-])cc1	/	85.0%	/	/
Oc1c(C=Nc2ccccc2)sc(=S)n1Cc1ccccc1	24.0%	8.91µM*	14.5%	-0.1%
COc1ccc(NC(=S)NC(=O)c2ccccc2Cl)cc1	-13.4%	-22.8%	26.7µM*	-19.1%
O=C(COC(=O)c1cccnc1Cl)NCCCc1ccccc1	/	26.5%	0.4%	5.7%
Cc1cc(NS(=O)(=O)c2ccc(NC(=S)NC(=O)c3cccc(S(=O)(=O)N(C)C)c3)cc2)no1	-26.9%	?	?	-7.0%
CCn1c(O)c(C=Nc2ccccc2)sc1=S	56.2µM*	?	-2.2%	-15.3%
O=C(CN1CCN(c2ncccn2)CC1)N1CCCC1	?	?	2.5%	-11.2%
O=C(/C=C/c1cc2ccccc2nc1N1CCOCC1)c1cccc(O)c1	/	15.8µM*	/	/
CC(/C=C/c1ccco1)=N\NC(=O)c1cc(C)[nH]n1	17.8µM*	6.9%	-3.9%	-29.6%
O=Cc1cccc(OC(=O)c2ccc(Cl)cc2Cl)c1	0.1%	/	/	/
SMILES	Sfp inh	ALOX12 inh	PLK1 PBD block	VDR inhibitor
Cc1ccccc1NC(=O)CSC(N)=O	14.1µM*	-11.0%	?	25.1µM*
CCOc1ccc(NC(=O)C(c2ccccn2)N(C(=O)CCl)c2ccc(OCC)cc2)cc1 (stereo not given)	39.8µM*	/	-20.1%	-10.4%
Cc1[nH]n(-c2ccc([N+](=O)[O-])cc2)c(=O)c1C=NCCN1CCN(C(=O)c2ccc(Br)cc2)CC1	21.0%	14.8%	-4.1%	1.3%
CN1c2ccccc2C(O)=C(C(=S)Nc2ccccc2)S1(=O)=O	-7.4%	?	-23.9%	-7.6%
COc1ccc2cc(C(C)C(=O)OC(C)C)ccc2c1 (stereo not given)	/	-1.0%	-10.4%	-21.0%
CNCCCOc1ccc(C(C)(C)c2ccccc2)cc1	56.2µM*	/	/	/
O=C1C2CCCN2C(=S)N1c1ccccc1 (stereo not given)	-7.4%	?	13.4µM*	-6.2%
O=C(O)COc1ccc2c(c1)CCCC2	20.5%	24.7%	2.6%	1.1%
CN(C)C(=S)NC(=S)Nc1ccc2ccccc2c1	/	35.5µM*	-11.1%	0.8%
Cc1ccc(-c2cc(C(=O)OCC(=O)NC34CC5CC(CC(C5)C3)C4)c3ccccc3n2)o1	/	1.26µM*	/	/
CCc1c(C(=O)NC2CCCC2)csc1C	18.9%	8.4%	-14.2%	-5.6%
COC(=O)c1c(NC(=O)C2CCCCC2C(=O)O)sc2c1CCCCC2 (stereo not given)	1.2%	?	23.8µM*	-14.8%
O=C1c2ccccc2C(=O)c2c(O)ccc(O)c21	?	-6.7%	/	44.7µM*
Cc1ccc(-c2ccc(C(=O)O)[nH]2)cc1	-1.9%	2.8%	2.7%	-10.5%
Cc1ccccc1N/C(=N/S(=O)(=O)c1ccccc1)c1ccc(F)cc1	-9.7%	-6.6%	37.7µM*	-16.1%
CCOC(=O)C1=C(C)N=c2s/c(=C/c3ccc(OCC(=O)O)cc3)c(=O)n2C1c1ccc(F)cc1 (stereo not given)	79.4µM*	?	?	70.8µM*
COc1cccc(C2NC(=O)c3sc(=S)n(-c4ccccc4)c3N2)c1 (stereo not given)	-16.8%	?	-29.7%	?
Cc1[nH]n(-c2ccccc2)c(=O)c1/C=N/Nc1nncc(-c2ccccc2)n1	-26.2%	15.8µM*	-9.4%	11.5%
Cc1ccc(O)c(NC(=O)Cc2ccc3ccccc3c2)c1	-2.4%	-2.7%	-3.9%	-4.0%
CC(C)CCNc1nc(-c2ccc3[nH]c(=O)[nH]c3c2)cs1	/	44.7µM*	/	/
CCn1c(=O)c(C(=O)CN(C)Cc2cccc(OC)c2OC)c(N)n(Cc2ccccc2)c1=O	63.1µM*	?	-32.6%	0.3%
Cc1ccc(N(CC2=NCCN2)c2cccc(O)c2)cc1	79.4µM*!	1.3%	0.9%	-1.9%
Cc1ccc(S(=O)(=O)N2CC=C(C(=O)NC3CCCC3)CC2)cc1	5.7%	-7.9%	26.7µM*	?
Nc1nc2c(s1)CCCCCCCCCC2	4.8%	?	-11.2%	-2.6%
N#CC(CC(=O)N1CCCC1)(CC(=O)N1CCCC1)c1nc2ccccc2s1	/	-6.2%	/	/
SMILES	Sfp inh	ALOX12 inh	PLK1 PBD block	VDR inhibitor
COc1cc(-c2cccs2)cc(=O)c2c(C)oc(C)c12	44.7µM*	?	-0.7%	11.0%
Cn1c(N)c(C#N)c2c(c1=S)CSC(C)(C)C2	79.4µM*	-21.9%	-26.7%	-14.6%
CN1CCN(C(=O)c2cnc(Cc3c[nH]c4ccccc34)c(I)c2)CC1	/	-3.6%	/	/
Cc1sc(NC(=O)CCCC(=O)O)c(C#N)c1C	7.6%	-6.0%	-7.5%	2.9%
O=c1[nH][nH]c2c1[C@@H](c1ccc(F)cc1)O[C@H](C1CCCCC1)C2	/	22.5%	-12.7%	/
Cc1nc2c(C#N)c[nH]n2c(=O)c1Cc1ccccc1	4.2%	-18.2%	-10.4%	11.9%
COC(=O)Oc1ccc2c(=O)c(Oc3ccc(C)cc3)coc2c1	/	-14.2%	/	/
c1ccc(-c2nnc3sc(Cc4cccs4)nn23)cc1	5.5%	2.3%	-9.0%	-8.4%
O=c1[nH]cnc2c1sc1nc(-c3ccccc3)c3c(c12)CCCC3	-5.9%	-1.0%	0.4%	-7.4%
CCOC(=O)c1c(NC(=O)c2ccc(Br)cc2)sc2c1CCCC2	/	-0.1%	/	-13.1%

Source: PubChem (National Center for Advancing Translational Sciences (NCATS))
